The target in assay [1] is human CYP19A1, CYP19A1 (gene 1588) (UniProt P11511). In words: NVS_ADME_hCYP19A1: NovaScreen (NVS) CYP450-related Enzyme Activity (ADME) Assay for human CYP19A1 (AID 2283098). The procedure, abridged:
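Primary testing was in duplicate at a single 10 uM concentration, with actives followed up in concentration-response series. Fluorescence read-out of recombinant enzyme activity at 0.5 h, cell-free. Acetonitrile was the negative-control baseline.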

Assay [2] concerns the target human Ephrin type-A Receptor 1 (EphA1), EPHA1 (gene 2041) (UniProt P21709). Put plainly: NVS_ENZ_hEphA1: NovaScreen (NVS) Enzymatic Assay for human Ephrin type-A Receptor 1 (EphA1) (AID 2283158).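 Also: activity is signal loss versus DMSO meaning EphA1 kinase inhibition.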 In short, it runs like this: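 Here the EphA1 protein is recombinant and the substrate fluorescent, with electrophoretic separation before fluorescence detection at 1 hour. Signal loss against DMSO defines activity; plate controls included; follow-up concentration series reach 50 uM.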

A short description of assay [3]: BSK_SAg_SRB: Viability Assessment in the BioMAP Diversity Plus: SAg Assay (AID 2283096; active = hit-call score of the fitted dose curve at least 0.9, where 1 is the maximum; inactive = score below 0.9;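 also: cells read one day after compound addition; hits may be either gain or loss of signal compared with DMSO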). Particulars: primary human HUVEC with PBMC. In short, it runs like this:
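SRB absorbance at 560 nm served as the viability read-out. Cells (HUVEC plus peripheral blood mononuclear cells) were TCA-fixed and stained 24 h post-dosing; activity fitted in both directions against DMSO controls.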

Assay [4] addresses human CYP2D6, CYP2D6 (gene 1565) (UniProt P10635). In words: NVS_ADME_hCYP2D6: NovaScreen (NVS) CYP450-related Enzyme Activity (ADME) Assay for human CYP2D6 (AID 2283107). In short, it runs like this: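 Biochemical fluorescence assay, insect-cell-derived enzyme. Read at 1 h; inhibition taken from loss of signal against acetonitrile. Screened at 10 uM in duplicate, with concentration series for actives.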

In assay [5] the target is Cytochrome P450 2C19 (Homo sapiens) (UniProt P33261). Put plainly: NVS_ADME_hCYP2C19: NovaScreen (NVS) CYP450-related Enzyme Activity (ADME) Assay for human CYP2C19 (AID 2283113).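 Also: potency for inhibition seen as loss of fluorescent signal.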 The procedure, abridged: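 Biochemical CYP2C19 inhibition screen: insect-cell recombinant protein plus fluorescent substrate, 1 h, fluorescence intensity. Acetonitrile defined baseline activity. Single 10 uM concentration in duplicate, with concentration-response follow-up for actives.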

Assay [6] has as its target human Beta-secretase (BACE), BACE1 (gene 23621) (UniProt P56817). In words: NVS_ENZ_hBACE: NovaScreen (NVS) Enzymatic Assay for human Beta-secretase (BACE) (AID 2283140).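 Also: hits are inhibitors that reduce fluorescent substrate signal versus DMSO.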 In short, it runs like this:
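Fluorescence intensity read-out of protease activity defines this endpoint; signal loss relative to DMSO baseline marks inhibition. Recombinant enzyme from SF9 cells, cell-free format, 1 h exposure. Single-concentration duplicate screen (25 uM) precedes concentration-series follow-up.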

Assay [7] addresses human Dual Specificity Protein Phosphatase 3 (DUSP3), DUSP3 (gene 1845) (UniProt P51452). In words: NVS_ENZ_hDUSP3: NovaScreen (NVS) Enzymatic Assay for human Dual Specificity Protein Phosphatase 3 (DUSP3) (AID 2283152).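 Also: phosphatase activity of recombinant human DUSP3 on a fluorogenic substrate without cells.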 The procedure, abridged:
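Cell-free fluorescence-intensity enzyme activity assay with recombinant protein and substrate; loss of signal fitted relative to DMSO baseline. Primary screen in duplicate at 25 uM, actives then run in concentration series; measured 0 h after dosing.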

Assay [8] addresses human Caspase 5 (CASP5), CASP5 (gene 838) (UniProt P51878). In words: NVS_ENZ_hCASP5: NovaScreen (NVS) Enzymatic Assay for human Caspase 5 (CASP5) (AID 2283137). In short, it runs like this:
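Chemicals were first tested in duplicate at 25 uM against recombinant caspase 5 from E. coli. Activity was read by fluorescence intensity 2 hours after dosing. Those passing a preset inhibition threshold were retested in singleton concentration-response up to 50 uM.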

For assay [9], the target named is human CYP2C9, CYP2C9 (gene 1559) (UniProt P11712). Put plainly: NVS_ADME_hCYP2C9: NovaScreen (NVS) CYP450-related Enzyme Activity (ADME) Assay for human CYP2C9 (AID 2283108). In short, it runs like this: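 Fluorescence readout of CYP2C9 activity (SF9-expressed human enzyme) at 0.75 h. The primary screen used 10 uM in duplicate, with concentration-response follow-up for actives; acetonitrile was the negative control.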
Chain of human CYP2C9, CYP2C9 (gene 1559) (P11712 whole entry, looked up): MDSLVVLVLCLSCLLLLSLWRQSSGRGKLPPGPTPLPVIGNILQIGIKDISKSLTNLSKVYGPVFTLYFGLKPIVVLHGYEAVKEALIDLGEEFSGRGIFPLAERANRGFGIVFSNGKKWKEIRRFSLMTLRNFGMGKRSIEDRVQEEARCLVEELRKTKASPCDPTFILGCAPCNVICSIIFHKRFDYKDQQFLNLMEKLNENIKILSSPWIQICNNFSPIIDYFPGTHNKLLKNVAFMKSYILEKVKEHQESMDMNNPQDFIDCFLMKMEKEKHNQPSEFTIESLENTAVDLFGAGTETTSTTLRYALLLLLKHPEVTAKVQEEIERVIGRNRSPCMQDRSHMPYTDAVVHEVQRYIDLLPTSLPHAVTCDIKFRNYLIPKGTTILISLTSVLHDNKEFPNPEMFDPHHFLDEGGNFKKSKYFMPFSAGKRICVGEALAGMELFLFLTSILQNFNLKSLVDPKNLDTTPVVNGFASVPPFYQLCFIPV

Assay [10] deals with human Esterase Plasma (ES), BCHE (gene 590) (UniProt P06276). In words: NVS_ENZ_hES: NovaScreen (NVS) Enzymatic Assay for human Esterase Plasma (ES) (AID 2283157). In short, it runs like this: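 Primary single-concentration screen at 25 uM in duplicate, then concentration-response to a 50 uM top dose. Human plasma esterase activity detected colorimetrically after 0.25 h incubation, with DMSO as baseline.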
Chain of human Esterase Plasma (ES), BCHE (gene 590) (P06276 whole entry, looked up): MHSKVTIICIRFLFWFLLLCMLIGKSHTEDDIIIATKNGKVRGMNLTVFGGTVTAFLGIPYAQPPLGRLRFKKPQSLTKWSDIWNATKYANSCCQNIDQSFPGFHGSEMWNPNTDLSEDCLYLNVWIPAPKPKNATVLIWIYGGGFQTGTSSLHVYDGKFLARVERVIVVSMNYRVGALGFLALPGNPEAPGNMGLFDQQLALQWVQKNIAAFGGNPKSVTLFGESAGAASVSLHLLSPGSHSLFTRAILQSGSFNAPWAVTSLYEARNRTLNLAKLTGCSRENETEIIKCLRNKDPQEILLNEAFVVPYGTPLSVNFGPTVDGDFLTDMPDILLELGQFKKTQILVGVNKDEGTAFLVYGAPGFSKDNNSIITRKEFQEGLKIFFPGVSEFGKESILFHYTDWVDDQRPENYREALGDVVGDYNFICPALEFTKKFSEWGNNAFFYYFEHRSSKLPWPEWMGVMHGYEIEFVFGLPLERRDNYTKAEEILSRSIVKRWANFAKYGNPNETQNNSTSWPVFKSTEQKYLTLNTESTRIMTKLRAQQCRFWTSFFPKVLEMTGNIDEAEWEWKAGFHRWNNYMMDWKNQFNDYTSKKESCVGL

SMILES strings stand for the structures. Records with an inconclusive call do not appear. Activity calls are given as the source filed them. The calls were made as follows, unless noted: active = hit-call score of the fitted dose curve at least 0.9, where 1 is the maximum; inconclusive = response in the unintended direction; inactive = score below 0.9.

Chain of human Dual Specificity Protein Phosphatase 3 (DUSP3), DUSP3 (gene 1845) (P51452 whole entry, looked up): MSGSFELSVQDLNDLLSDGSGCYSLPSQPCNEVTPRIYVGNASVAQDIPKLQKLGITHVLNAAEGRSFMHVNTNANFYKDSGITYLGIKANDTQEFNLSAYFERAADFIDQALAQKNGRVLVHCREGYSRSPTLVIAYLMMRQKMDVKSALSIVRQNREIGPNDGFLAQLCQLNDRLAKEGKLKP
Chain of human CYP19A1, CYP19A1 (gene 1588) (P11511 whole entry, looked up): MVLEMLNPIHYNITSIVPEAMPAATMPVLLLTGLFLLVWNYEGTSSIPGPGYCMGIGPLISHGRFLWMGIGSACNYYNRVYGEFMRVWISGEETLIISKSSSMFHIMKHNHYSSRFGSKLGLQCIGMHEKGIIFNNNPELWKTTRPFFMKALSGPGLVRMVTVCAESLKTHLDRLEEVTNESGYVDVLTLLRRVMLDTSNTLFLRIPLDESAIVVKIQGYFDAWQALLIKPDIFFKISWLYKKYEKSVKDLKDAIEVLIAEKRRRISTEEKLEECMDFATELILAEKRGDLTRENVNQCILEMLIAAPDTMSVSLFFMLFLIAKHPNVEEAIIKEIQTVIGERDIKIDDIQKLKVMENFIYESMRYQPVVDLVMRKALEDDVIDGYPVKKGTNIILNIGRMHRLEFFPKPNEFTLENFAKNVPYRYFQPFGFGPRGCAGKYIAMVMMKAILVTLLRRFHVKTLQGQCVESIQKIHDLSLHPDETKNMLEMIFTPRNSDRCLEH
Chain of human Beta-secretase (BACE), BACE1 (gene 23621) (P56817 whole entry, looked up): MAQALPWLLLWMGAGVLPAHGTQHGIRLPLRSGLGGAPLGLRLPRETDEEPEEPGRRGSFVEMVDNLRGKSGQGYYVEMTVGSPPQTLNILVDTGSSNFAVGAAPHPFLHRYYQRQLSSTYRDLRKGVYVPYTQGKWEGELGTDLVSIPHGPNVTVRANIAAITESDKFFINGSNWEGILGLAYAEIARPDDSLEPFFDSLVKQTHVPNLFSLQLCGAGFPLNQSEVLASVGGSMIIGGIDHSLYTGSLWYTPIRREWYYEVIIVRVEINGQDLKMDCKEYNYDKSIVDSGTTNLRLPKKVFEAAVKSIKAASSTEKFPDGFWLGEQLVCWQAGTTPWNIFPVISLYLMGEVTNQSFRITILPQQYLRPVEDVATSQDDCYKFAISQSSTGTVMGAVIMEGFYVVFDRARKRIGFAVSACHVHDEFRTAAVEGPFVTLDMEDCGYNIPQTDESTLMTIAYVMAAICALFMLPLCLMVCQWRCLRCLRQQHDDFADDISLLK
Chain of human Caspase 5 (CASP5), CASP5 (gene 838) (P51878 whole entry, looked up): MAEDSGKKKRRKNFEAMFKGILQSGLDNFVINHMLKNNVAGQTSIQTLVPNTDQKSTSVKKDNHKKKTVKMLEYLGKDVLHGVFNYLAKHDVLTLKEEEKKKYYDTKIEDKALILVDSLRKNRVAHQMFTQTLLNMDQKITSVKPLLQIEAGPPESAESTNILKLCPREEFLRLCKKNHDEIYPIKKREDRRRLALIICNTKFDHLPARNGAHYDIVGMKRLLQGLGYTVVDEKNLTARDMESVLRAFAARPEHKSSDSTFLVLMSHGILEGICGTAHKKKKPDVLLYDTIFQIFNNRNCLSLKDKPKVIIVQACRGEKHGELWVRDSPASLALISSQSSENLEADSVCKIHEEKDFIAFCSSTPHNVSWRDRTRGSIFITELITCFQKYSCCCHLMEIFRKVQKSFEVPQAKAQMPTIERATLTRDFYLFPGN
Chain of human Ephrin type-A Receptor 1 (EphA1), EPHA1 (gene 2041) (P21709 whole entry, looked up): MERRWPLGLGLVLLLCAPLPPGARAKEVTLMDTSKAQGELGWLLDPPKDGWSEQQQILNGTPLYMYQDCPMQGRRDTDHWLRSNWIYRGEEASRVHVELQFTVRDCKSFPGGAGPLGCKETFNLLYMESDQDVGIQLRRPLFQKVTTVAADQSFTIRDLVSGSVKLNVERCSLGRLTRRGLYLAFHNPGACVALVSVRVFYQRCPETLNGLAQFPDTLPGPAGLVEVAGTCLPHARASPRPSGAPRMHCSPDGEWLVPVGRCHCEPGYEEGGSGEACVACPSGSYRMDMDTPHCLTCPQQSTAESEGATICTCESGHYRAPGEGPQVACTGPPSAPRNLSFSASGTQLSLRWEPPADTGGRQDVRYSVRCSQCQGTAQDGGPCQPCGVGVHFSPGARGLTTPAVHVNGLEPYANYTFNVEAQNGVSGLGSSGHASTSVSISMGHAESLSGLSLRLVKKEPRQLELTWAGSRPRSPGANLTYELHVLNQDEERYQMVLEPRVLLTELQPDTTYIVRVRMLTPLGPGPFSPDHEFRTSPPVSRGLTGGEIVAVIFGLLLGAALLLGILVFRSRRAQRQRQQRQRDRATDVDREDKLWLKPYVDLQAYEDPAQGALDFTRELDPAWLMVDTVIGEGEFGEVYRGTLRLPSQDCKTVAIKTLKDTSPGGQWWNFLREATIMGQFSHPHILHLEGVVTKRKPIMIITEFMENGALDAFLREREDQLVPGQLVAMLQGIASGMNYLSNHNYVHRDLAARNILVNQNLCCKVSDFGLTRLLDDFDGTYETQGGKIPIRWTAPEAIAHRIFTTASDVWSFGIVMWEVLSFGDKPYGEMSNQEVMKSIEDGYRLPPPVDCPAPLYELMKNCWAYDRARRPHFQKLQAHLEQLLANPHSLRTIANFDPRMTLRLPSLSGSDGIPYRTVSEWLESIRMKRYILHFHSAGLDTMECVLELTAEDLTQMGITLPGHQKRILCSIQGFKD
Chain of human CYP2D6, CYP2D6 (gene 1565) (P10635 whole entry, looked up): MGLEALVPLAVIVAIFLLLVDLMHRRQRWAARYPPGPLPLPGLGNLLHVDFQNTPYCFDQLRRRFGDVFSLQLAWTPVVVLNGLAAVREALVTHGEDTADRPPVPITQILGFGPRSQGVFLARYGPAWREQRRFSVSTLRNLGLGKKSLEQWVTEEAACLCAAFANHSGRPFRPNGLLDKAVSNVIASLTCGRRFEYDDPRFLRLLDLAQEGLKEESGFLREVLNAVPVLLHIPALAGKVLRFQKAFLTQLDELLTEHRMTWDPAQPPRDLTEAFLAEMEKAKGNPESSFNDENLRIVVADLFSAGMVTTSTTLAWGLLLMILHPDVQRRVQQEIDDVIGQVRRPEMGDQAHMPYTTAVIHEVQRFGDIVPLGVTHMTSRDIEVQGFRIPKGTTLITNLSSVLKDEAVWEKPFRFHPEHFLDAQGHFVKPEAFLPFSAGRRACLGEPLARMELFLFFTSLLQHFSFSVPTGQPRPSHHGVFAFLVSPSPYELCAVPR

Turning to `CC(CC=O)CCCC(C)(C)O` (stereo unspecified), in assay [1], the molecule was classed as inactive.
Turning to `COCCOCCOCCOCCOC`, the result in assay [2] was inactive.
As for `CCCCCCCCCCCCCCCC[N+](C)(C)CC`, the concentration at half-maximal activity (AC50) (usually the concentration giving half of the maximal activity seen) was 1.69 µM (active) in assay [3]; 0.536 µM (active) in assay [4]; 2.31 µM (active) in [5]; 6.41 µM (active) in assay [6]; 20.8 µM (active) in [7]. Moreover, the outcome in [2] was inactive.
With `O=Nc1ccc(O)cc1`, in assay [3], the result was inactive. Besides, the AC50 was 3.79 µM (active) in assay [4] and 13.5 µM (active) in assay [8].
`CCCCC/C=C\C/C=C\CCCCCCCC(=O)OC`: the outcome in assay [3] was inactive. Also, the results for the AC50 in [5] and in assay [8] were 6.47 µM (active) and 6.61 µM (active), respectively.
As for `C/C=C\C/C=C/CCCCCCCCOC(C)=O`, the result in [3] and in assay [2] was inactive. The AC50 is 3.9 µM (active) in assay [9] and 0.065 µM (active) in [5].
Turning to `N#[N+]c1ccc2c(S(=O)(=O)[O-])cccc2c1O`, the outcome in [3] and in assay [2] was inactive. Also, the results for the AC50 in assay [4], in [8] and in assay [7] were 3.97 µM (active), 9.03 µM (active) and 14.9 µM (active), respectively.
Take `CC(C)(c1cc(Br)c(OCCO)c(Br)c1)c1cc(Br)c(OCCO)c(Br)c1`: the outcome in assay [3] and in assay [2] was inactive. In addition, the AC50 is 0.879 µM (active) in [9] and 1.8 µM (active) in assay [5].
For `Cc1ccc(N)c([N+](=O)[O-])c1`, the AC50 in [2] is 43.4 µM (active).
Take `c1ccc2c(c1)ccc1cc3c(ccc4ccccc43)cc12`: the result in assay [3] was inactive. Besides, the results for the half-maximal activity concentration (AC50) in [8] and in [6] were 5.15 µM (active) and 13 µM (active), respectively.
As for `COc1ccc2nc(N)sc2c1`, the outcome in assay [3] was inactive. Besides, the concentration at half-maximal activity (AC50) in assay [5] was 0.319 µM (active).
`O=C1CCC(=O)N1Cl`: the concentration at half-maximal activity (AC50) in [7] was 16.5 µM (active).
As for `CC(=O)[C@H]1[C@H](C#N)C[C@H]2[C@@H]3CC=C4C[C@@H](O)CC[C@]4(C)[C@H]3CC[C@@]21C`, the outcome in assay [1] was inactive.
Take `CNC(=S)N(C)C`: in assay [2], the AC50 was 18.6 µM (active).
Turning to `C=CCOCC(O)CCl` (stereo unspecified), the result in assay [3], in [8] and in assay [6] was inactive.
Take `CCCCCCCC/C=C\CCCCCCCC(=O)O`: in assay [1], the molecule was classed as inactive.
For the molecule `C#CC1(O)CC[C@H]2[C@@H]3CCC4=CCCC[C@@H]4[C@H]3CC[C@@]21C` (stereo partly specified), the figures for the half-maximal activity concentration (AC50) in [3] and in [5] were 28 µM (active) and 0.032 µM (active), respectively.
With `Cc1cc(C)c(C)c(C)c1`, the molecule was called inactive in [2].
In the case of `CCC(CC)C(=O)O`, the AC50 in [2] is 4.56 µM (active).
Turning to `CC1(C)S[C@@H]2[C@H](NC(=O)COc3ccccc3)C(=O)N2[C@H]1C(=O)O`, the molecule was called inactive in assay [6].
For the molecule `c1ccc2c(c1)ccc1ncccc12`, the values for the AC50 in assay [3] and in assay [10] were 28.1 µM (active) and 20.2 µM (active), respectively.
Take `CCCCC(CC)COC(=O)c1ccccc1O` (stereo unspecified): the result in assay [3] was inactive. Moreover, the AC50 in [6] is 11.1 µM (active).
Regarding `S=C(NC1CCCCC1)NC1CCCCC1`, the result in [3] and in assay [2] was inactive.

Values taken from PubChem BioAssay (EPA / NIEHS).
